# Results reported in the supplement of paper PMC8728848.
# Only a selection was taken, and the strongest signals are over-represented in it overall.
# Key:
# Experiment in all cases: glycan array binding signal (z-score within array); higher = stronger binding
# Conditions in all cases: glycan notation: IUPAC condensed, linker removed; mutation: D21K
# GalNAc3S(b1-4)GlcNAc = biological target: GalNAc3S(b1-4)GlcNAc
# Summary of the method: (§1)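 The binding signal is a Z-score computed within each array and averaged over linkers. Arrays of the same protein sequence at different concentrations or buffers were also averaged together. Data originate from 3228 arrays in the Consortium for Functional Glycomics database, kept only where the protein sequence was available.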
# GalNAc4S6S(b1-4)GlcNAc = biological target: GalNAc4S6S(b1-4)GlcNAc
# Summary of the method: as §1
# Glc(a1-6)Glc(a1-6)Glc = biological target: Glc(a1-6)Glc(a1-6)Glc
# Summary of the method: as §1
# GlcA(b1-3)GlcNAc = biological target: GlcA(b1-3)GlcNAc
# Summary of the method: as §1
# [1] = biological target: GlcNAc(b1-2)[GlcNAc(b1-6)]Man(a1-6)[GlcNAc(b1-2)Man(a1-3)]Man(b1-4)GlcNAc(b1-4)GlcNAc
# Summary of the method: as §1
# GlcNAc(b1-3)Gal = biological target: GlcNAc(b1-3)Gal
# Summary of the method: as §1
# GlcNAc(b1-3)Gal(b1-4)Glc = biological target: GlcNAc(b1-3)Gal(b1-4)Glc
# Summary of the method: as §1
# [2] = biological target: GlcNAc(b1-3)Gal(b1-4)GlcNAc
# Summary of the method: as §1
# [3] = biological target: GlcNAc(b1-3)Gal(b1-4)GlcNAc(b1-3)Gal(b1-4)GlcNAc(b1-2)Man(a1-3)[GlcNAc(b1-3)Gal(b1-4)GlcNAc(b1-3)Gal(b1-4)GlcNAc(b1-2)Man(a1-6)]Man(b1-4)GlcNAc(b1-4)[Fuc(a1-6)]GlcNAc
# Summary of the method: as §1
# [4] = biological target: GlcNAc(b1-3)Gal(b1-4)GlcNAc(b1-3)Gal(b1-4)GlcNAc(b1-3)Gal(b1-4)GlcNAc(b1-2)[GlcNAc(b1-3)Gal(b1-4)GlcNAc(b1-3)Gal(b1-4)GlcNAc(b1-3)Gal(b1-4)GlcNAc(b1-6)]Man(a1-6)[GlcNAc(b1-3)Gal(b1-4)GlcNAc(b1-3)Gal(b1-4)GlcNAc(b1-3)Gal(b1-4)GlcNAc(b1-2)Man(a1-3)]Man(b1-4)GlcNAc(b1-4)[Fuc(a1-6)]GlcNAc
# Summary of the method: as §1
# [5] = biological target: GlcNAc(b1-3)Gal(b1-4)GlcNAc(b1-3)Gal(b1-4)GlcNAc(b1-3)Gal(b1-4)GlcNAc(b1-3)Gal(b1-4)GlcNAc(b1-2)[GlcNAc(b1-3)Gal(b1-4)GlcNAc(b1-3)Gal(b1-4)GlcNAc(b1-3)Gal(b1-4)GlcNAc(b1-3)Gal(b1-4)GlcNAc(b1-6)]Man(a1-6)[GlcNAc(b1-3)Gal(b1-4)GlcNAc(b1-3)Gal(b1-4)GlcNAc(b1-3)Gal(b1-4)GlcNAc(b1-3)Gal(b1-4)GlcNAc(b1-2)Man(a1-3)]Man(b1-4)GlcNAc(b1-4)[Fuc(a1-6)]GlcNAc
# Summary of the method: as §1
# [6] = biological target: GlcNAc(b1-3)Gal(b1-4)GlcNAc(b1-6)[GlcNAc(b1-3)Gal(b1-3)]GalNAc
# Summary of the method: as §1
# [7] = biological target: GlcNAc(b1-3)[GlcNAc(b1-4)][GlcNAc(b1-6)]GlcNAc
# Summary of the method: as §1
# [8] = biological target: GlcNAc(b1-3)[GlcNAc(b1-6)]Gal(b1-4)GlcNAc
# Summary of the method: as §1
# [9] = biological target: Neu5Ac(a2-3)Gal(b1-3)GlcNAc6S
# Summary of the method: as §1
# [10] = biological target: Neu5Ac(a2-3)Gal(b1-4)GlcNAc(b1-3)Gal(b1-4)GlcNAc(b1-3)GalNAc
# Summary of the method: as §1
# [11] = biological target: Neu5Ac(a2-3)Gal(b1-4)GlcNAc(b1-3)GalNAc
# Summary of the method: as §1
# [12] = biological target: Neu5Ac(a2-6)Gal(b1-4)GlcNAc(b1-2)Man
# Summary of the method: as §1
# [13] = biological target: Neu5Ac(a2-6)Gal(b1-4)GlcNAc(b1-2)Man(a1-3)[Neu5Ac(a2-3)Gal(b1-4)GlcNAc(b1-2)Man(a1-6)]Man(b1-4)GlcNAc(b1-4)GlcNAc
# Summary of the method: as §1
# [14] = biological target: Neu5Ac(a2-6)Gal(b1-4)GlcNAc(b1-2)Man(a1-3)[Neu5Ac(a2-6)Gal(b1-4)GlcNAc(b1-2)Man(a1-6)]Man(b1-4)GlcNAc(b1-4)GlcNAc
# Summary of the method: as §1
# [15] = biological target: Neu5Ac(a2-6)Gal(b1-4)GlcNAc(b1-2)[Neu5Ac(a2-6)Gal(b1-4)GlcNAc(b1-6)]Man(a1-6)[Neu5Ac(a2-6)Gal(b1-4)GlcNAc(b1-2)Man(a1-3)][GlcNAc(b1-4)]Man(b1-4)GlcNAc(b1-4)GlcNAc
# Summary of the method: as §1
# [16] = biological target: Neu5Ac(a2-6)Gal(b1-4)GlcNAc(b1-3)Gal(b1-4)GlcNAc(b1-3)Gal(b1-4)GlcNAc
# Summary of the method: as §1
# [17] = biological target: Neu5Ac(a2-6)Gal(b1-4)GlcNAc(b1-3)Gal(b1-4)GlcNAc(b1-3)GalNAc
# Summary of the method: as §1
# [18] = biological target: Neu5Ac(a2-6)Gal(b1-4)GlcNAc(b1-3)GalNAc
# Summary of the method: as §1
# [19] = biological target: Neu5Ac(a2-8)Neu5Ac(a2-3)Gal(b1-3)GalNAc(b1-4)[Neu5Ac(a2-8)Neu5Ac(a2-3)]Gal(b1-4)Glc
# Summary of the method: as §1
binder,measurement,setting,value
KILRGVCKKIMRTFLRRISKKILTGKK [C7A (Sus scrofa)],glycan array binding signal (z-score),GalNAc3S(b1-4)GlcNAc,0.857
same,glycan array binding signal (z-score),GalNAc4S6S(b1-4)GlcNAc,2.43
same,glycan array binding signal (z-score),Glc(a1-6)Glc(a1-6)Glc,-0.06
same,glycan array binding signal (z-score),GlcA(b1-3)GlcNAc,0.609
same,glycan array binding signal (z-score),[1],-0.74
same,glycan array binding signal (z-score),GlcNAc(b1-3)Gal,-1.53
same,glycan array binding signal (z-score),GlcNAc(b1-3)Gal(b1-4)Glc,-0.83
same,glycan array binding signal (z-score),[2],-0.565
same,glycan array binding signal (z-score),[3],2.43
same,glycan array binding signal (z-score),[4],2.39
same,glycan array binding signal (z-score),[5],2.49
same,glycan array binding signal (z-score),[6],-0.629
same,glycan array binding signal (z-score),[7],-0.24
same,glycan array binding signal (z-score),[8],0.238
same,glycan array binding signal (z-score),[9],1.71
same,glycan array binding signal (z-score),[10],2.25
same,glycan array binding signal (z-score),[11],0.438
same,glycan array binding signal (z-score),[12],-0.792
same,glycan array binding signal (z-score),[13],0.295
same,glycan array binding signal (z-score),[14],0.295
same,glycan array binding signal (z-score),[15],0.348
same,glycan array binding signal (z-score),[16],0.41
same,glycan array binding signal (z-score),[17],0.528
same,glycan array binding signal (z-score),[18],1.32
same,glycan array binding signal (z-score),[19],-0.48
